# Results as given in PubChem BioAssay (Tox21).
# Results filed as inconclusive are left out. Values without a mark were called inactive. Activity calls are given as the source filed them. Unless noted, the call rests on the fitted dose curve.
# Molecular target: Vitamin D3 receptor (Homo sapiens) (UniProt P11473)
# Experiment: qHTS assay to identify small molecule agonists of the vitamin D receptor (VDR) signaling pathway (AID 743222)
# Conditions: HEK293T VDR-UAS-bla, beta-lactamase FRET ratio, 16 h; series mostly up to 63.5 µM
# How it was run: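 VDR-bla cells, 2,000/well; 4 h preincubation 37C; cpd (DMSO) 16 h; LiveBLAzer B/G substrate 2 h RT; fluorescence intensity read.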
# On the % scale 0 is the no-effect control and ±100 the full control effect.
# Chain of Vitamin D3 receptor (Homo sapiens) (P11473 whole entry, looked up): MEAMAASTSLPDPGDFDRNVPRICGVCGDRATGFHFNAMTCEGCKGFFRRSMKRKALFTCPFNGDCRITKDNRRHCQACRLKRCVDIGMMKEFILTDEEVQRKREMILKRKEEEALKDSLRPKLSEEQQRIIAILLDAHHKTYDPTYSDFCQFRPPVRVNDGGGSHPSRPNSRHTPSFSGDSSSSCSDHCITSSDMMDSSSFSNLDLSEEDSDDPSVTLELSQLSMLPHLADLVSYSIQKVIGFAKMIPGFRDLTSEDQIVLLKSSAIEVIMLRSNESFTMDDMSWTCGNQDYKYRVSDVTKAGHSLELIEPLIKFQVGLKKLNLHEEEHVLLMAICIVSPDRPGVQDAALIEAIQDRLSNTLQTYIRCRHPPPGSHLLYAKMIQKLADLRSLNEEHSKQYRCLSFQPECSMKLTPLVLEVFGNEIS
SMILES,outcome,activation
Cn1c(N)c(N=O)c(=O)n(C)c1=O,inactive,–
N[C@H](C(=O)O)c1ccc(O)cc1,inactive,–
Nc1ccccc1S(=O)(=O)O,inactive,–
CC(=O)OCC(CCn1cnc2cnc(N)nc21)COC(C)=O,inactive,–
CCn1nc(C(=O)O)c(=O)c2cc3c(cc21)OCO3,inactive,–
CCC(C)S (configuration not stated),–,12.2% [at 2.71 µM]
CCCCCCOC(=O)CCCCC(=O)OCCCCCC,inactive,–
CC/C=C\CCOC(C)=O,inactive,–
C[C@H]1C[C@@H](O)CC(C)(C)C1,inactive,–
O=C1OC(=O)C2CCCCC12 (configuration not stated),inactive,–
Nc1cc(=O)[nH]c(N)n1,inactive,–
CC(=O)OCC(=O)[C@@]1(O)CCC2C3CCC4=CC(=O)CC[C@]4(C)C3[C@@H](O)C[C@@]21C (some centres not stated),inactive,–
CCOc1ccc(C(=O)OCCN(CC)CC)cc1,inactive,–
O=c1cc(CO)occ1O,inactive,–
O=c1[nH]c(=O)n([C@H]2C[C@H](O)[C@@H](CO)O2)cc1I,inactive,–
CO[Si](CCCOCC1CO1)(OC)OC (configuration not stated),inactive,–
CN1C(=O)N(C)C(O)C1O (configuration not stated),inactive,–
CC1=CC(C)C(C=O)CC1 (configuration not stated),inactive,–
OCCOc1ccc(OCCO)cc1,inactive,–
O=C(O)c1ccccc1OP(=O)(O)O,inactive,–
CC(C)NC(=O)NC(C)C,inactive,–
Cn1cc(S(C)=O)c(=O)c2ccc(F)cc21 (configuration not stated),inactive,–
CC(C)c1cc2c(cc1S(=O)(=O)O)[C@@]1(C)CCC[C@@](C)(C(=O)O)[C@@H]1CC2,inactive,–
O=c1n(CCO)c(=O)n(CCO)c(=O)n1CCO,inactive,–
CCC(C)C1CCCCC1=O (configuration not stated),inactive,–
COC(C)(C)CCCC(C)CC=O (configuration not stated),inactive,–

# Molecular target: Vitamin D3 receptor (Homo sapiens) (UniProt P11473)
# Experiment: qHTS assay to identify small molecule antagonists of the vitamin D receptor (VDR) signaling pathway (AID 743223; active means well fitted inhibition curve with a large enough effect in the signal ratio in the repeat runs, not every such curve was filed as active; the % refers to the signal ratio)
# Conditions: VDR-UAS-bla HEK293T, beta-lactamase FRET ratio, 16 h; series mostly up to 61 µM
# How it was run: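 Cells carrying a VDR-driven beta-lactamase reporter (VDR-bla) were co-treated with compound and 3 nM final 1alpha,25-dihydroxyvitamin D3 for 16 h at 37C; reporter activity was measured as FRET substrate fluorescence after 2 h at room temperature.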
SMILES,outcome,"activity change, negative = inhibition"
Cn1c(N)c(N=O)c(=O)n(C)c1=O,inactive,–
N[C@H](C(=O)O)c1ccc(O)cc1,inactive,–
Nc1ccccc1S(=O)(=O)O,inactive,–
CC(=O)OCC(CCn1cnc2cnc(N)nc21)COC(C)=O,inactive,–
CCC(C)S (configuration not stated),–,0.31% [at 3.11 µM]
CC/C=C\CCOC(C)=O,inactive,–
C[C@H]1C[C@@H](O)CC(C)(C)C1,inactive,–
O=C1OC(=O)C2CCCCC12 (configuration not stated),inactive,–
Nc1cc(=O)[nH]c(N)n1,inactive,–
CC(=O)OCC(=O)[C@@]1(O)CCC2C3CCC4=CC(=O)CC[C@]4(C)C3[C@@H](O)C[C@@]21C (some centres not stated),inactive,–
CCOc1ccc(C(=O)OCCN(CC)CC)cc1,inactive,–
O=c1cc(CO)occ1O,inactive,–
O=c1[nH]c(=O)n([C@H]2C[C@H](O)[C@@H](CO)O2)cc1I,inactive,–
CN1C(=O)N(C)C(O)C1O (configuration not stated),inactive,–
OCCOc1ccc(OCCO)cc1,inactive,–
O=C(O)c1ccccc1OP(=O)(O)O,inactive,–
CC(C)NC(=O)NC(C)C,inactive,–
Cn1cc(S(C)=O)c(=O)c2ccc(F)cc21 (configuration not stated),inactive,–
CC(C)c1cc2c(cc1S(=O)(=O)O)[C@@]1(C)CCC[C@@](C)(C(=O)O)[C@@H]1CC2,inactive,–
O=c1n(CCO)c(=O)n(CCO)c(=O)n1CCO,inactive,–
COC(C)(C)CCCC(C)CC=O (configuration not stated),inactive,–
